For 12 molecules, NF-kB reporter, IRF reporter and viability score results are on record in the supplement of paper PMC10646978.

Holding throughout (details): modulator concentration 10 µM
In experiment [1] the test system is RAW-Dual (murine macrophage reporter line). Put plainly: NF-kB reporter (SEAP) activity fold change vs agonist alone; higher = enhanced NF-kB activity. An outline of the steps: (§1)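 Compound reached 10 μM final in each well by pin transfer, onto RAW-Dual murine macrophage reporter cells seeded at 50 000 per well in 384-well plates. After 1 hour at 37 °C, the cells were stimulated overnight with a PRR agonist. SEAP in the supernatant was read with QUANTI-Blue at 620 nm absorbance for NF-κB, and Lucia luciferase was read with QUANTI-Luc luminescence for IRF. Each signal was turned into fold change against the mean agonist-only control on the same plate, and two replicate plates were averaged with propagated errors.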

Experiment [2] shares this test system. Briefly: IRF reporter (Lucia luciferase) activity fold change vs agonist alone; higher = enhanced IRF activity. The essentials:
as §1

Experiment [3] has the same test system. Put plainly: viability score (confluency relative to resting cells, overnight) (fraction); higher = more viable, active = viable (0.7 or more). The essentials: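 In 384-well plates, RAW-Dual macrophages received compound at a final 10 μM overnight. Two confluency masks were then made with IncuCyte software from IncuCyte images of all imaged wells. The viability score is defined as confluency relative to resting cells. Passing the cutoff required both masks to lie above 70% of resting cells.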

The mark [4] stands for this setting: agonist: CpG ODN 1826 0.5 ug/mL.

± gives the standard deviation.

As for `CCN(CC)c1ccc(C=NNc2cc(N3CCOCC3)nc(N3CCOCC3)n2)cc1`, the figures for the NF-kB reporter in experiment [1] (setting [4]), in experiment [1] (agonist: LPS 0.1 ug/mL) and in experiment [1] (agonist: MPLA […]) were 0.894 ± 0.096, 1.03 ± 0.11 and 0.994 ± 0.1, respectively. Besides, the values for the IRF reporter in experiment [2] (agonist: 3'3'-cGAMP 10 ug/mL), in experiment [2] (agonist: LPS 0.1 ug/mL) and in experiment [2] (agonist: MPLA […]) were 0.458 ± 0.07, 1.28 ± 0.23 and 1.25 ± 0.17, respectively. Further, the viability score in experiment [3] was 0.994 (active).

On to `COc1ccc(C)c2sc(NC(=O)c3ccco3)nc12`, for which the NF-kB reporter in experiment [1] (setting [4]) worked out at 1.18 ± 0.089; in experiment [1] (agonist: LPS 0.1 ug/mL), 0.847 ± 0.068; in experiment [1] (agonist: MPLA […]), 1.11 ± 0.031. Besides, the IRF reporter turned out to be 0.863 ± 0.078 in experiment [2] (agonist: 3'3'-cGAMP 10 ug/mL), 0.845 ± 0.061 in experiment [2] (agonist: LPS 0.1 ug/mL) and 0.882 ± 0.073 in experiment [2] (agonist: MPLA […]). In addition, the viability score in experiment [3] is 0.971 (active).

As for `O=C(Nc1ccc([N+](=O)[O-])cc1)c1cc(Cl)ccc1O`, the figures for the NF-kB reporter in experiment [1] (setting [4]), in experiment [1] (agonist: LPS 0.1 ug/mL) and in experiment [1] (agonist: MPLA […]) were 1.14 ± 0.18, 1.02 ± 0.088 and 0.841 ± 0.081, respectively. In addition, the IRF reporter in experiment [2] (agonist: 3'3'-cGAMP 10 ug/mL) was determined as 0.905 ± 0.033; in experiment [2] (agonist: LPS 0.1 ug/mL), 1.17 ± 0.11; in experiment [2] (agonist: MPLA […]), 1.28 ± 0.17. Further, the viability score in experiment [3] was 0.991 (active).

Regarding `COc1ccc(S(=O)(=O)Nc2ccc(Oc3ccccc3)cc2)cc1`, the NF-kB reporter in experiment [1] (setting [4]) is 1.04 ± 0.18; in experiment [1] (agonist: LPS 0.1 ug/mL) it was 1.02 ± 0.11; in experiment [1] (agonist: MPLA […]) it was 2.55 ± 1.5. Besides, the IRF reporter in experiment [2] (agonist: 3'3'-cGAMP 10 ug/mL) turned out to be 0.972 ± 0.033; in experiment [2] (agonist: LPS 0.1 ug/mL) it was 1.17 ± 0.13; in experiment [2] (agonist: MPLA […]), 1.21 ± 0.2. Moreover, in experiment [3], the viability score was 1.01 (active).

`c1ccc(C2=Nc3ccccc3N=C(c3ccccc3)c3ccccc32)cc1`: the NF-kB reporter in experiment [1] (setting [4]) was 0.676 ± 0.039; in experiment [1] (agonist: LPS 0.1 ug/mL) it was 1.18 ± 0.13; in experiment [1] (agonist: MPLA […]), 1.08 ± 0.066. Further, the IRF reporter was 0.914 ± 0.036 in experiment [2] (agonist: 3'3'-cGAMP 10 ug/mL), 1.2 ± 0.1 in experiment [2] (agonist: LPS 0.1 ug/mL) and 1.01 ± 0.096 in experiment [2] (agonist: MPLA […]). For the same molecule, in experiment [3], the viability score was 0.979 (active).

With `Ic1ccc(OCCCOc2ncnc3ccccc23)cc1`, the NF-kB reporter in experiment [1] (setting [4]) is 0.781 ± 0.069; in experiment [1] (agonist: LPS 0.1 ug/mL), 0.931 ± 0.045; in experiment [1] (agonist: MPLA […]), 1.14 ± 0.12. Also, the figures for the IRF reporter in experiment [2] (agonist: 3'3'-cGAMP 10 ug/mL), in experiment [2] (agonist: LPS 0.1 ug/mL) and in experiment [2] (agonist: MPLA […]) were 0.963 ± 0.05, 1.39 ± 0.095 and 1.6 ± 0.2, respectively. For the same molecule, in experiment [3], the viability score was 1.02 (active).

As for `COc1ccc2c(c1)c(CC(=O)O)c(C)n2C(=O)c1ccc(Cl)cc1`, the NF-kB reporter was 1.23 ± 0.21 in experiment [1] (setting [4]), 1.06 ± 0.16 in experiment [1] (agonist: LPS 0.1 ug/mL) and 0.951 ± 0.054 in experiment [1] (agonist: MPLA […]). For the same molecule, the values for the IRF reporter in experiment [2] (agonist: 3'3'-cGAMP 10 ug/mL), in experiment [2] (agonist: LPS 0.1 ug/mL) and in experiment [2] (agonist: MPLA […]) were 1.05 ± 0.034, 1.25 ± 0.14 and 1.29 ± 0.1, respectively. For the same molecule, the viability score in experiment [3] is 1 (active).

On to `COc1cc2c(Oc3ccc4[nH]c(C)cc4c3F)ncnc2cc1OCCCN1CCCC1`, for which the NF-kB reporter in experiment [1] (setting [4]) is 0.607 ± 0.097; in experiment [1] (agonist: LPS 0.1 ug/mL), 1.03 ± 0.052; in experiment [1] (agonist: MPLA […]), 1.09 ± 0.11. Also, the results for the IRF reporter in experiment [2] (agonist: 3'3'-cGAMP 10 ug/mL), in experiment [2] (agonist: LPS 0.1 ug/mL) and in experiment [2] (agonist: MPLA […]) were 0.927 ± 0.043, 1.22 ± 0.082 and 1.35 ± 0.12, respectively. The viability score in experiment [3] was 1 (active).

With `CCC(C(=O)N1CCC2(CC1)CC2(F)F)c1ccccc1` (centres undefined), the values for the NF-kB reporter in experiment [1] (setting [4]), in experiment [1] (agonist: LPS 0.1 ug/mL) and in experiment [1] (agonist: MPLA […]) were 1.08 ± 0.069, 1.08 ± 0.098 and 1.62 ± 0.45, respectively. The values for the IRF reporter in experiment [2] (agonist: 3'3'-cGAMP 10 ug/mL), in experiment [2] (agonist: LPS 0.1 ug/mL) and in experiment [2] (agonist: MPLA […]) were 1.06 ± 0.048, 1.19 ± 0.24 and 1.36 ± 0.33, respectively. Besides, the viability score in experiment [3] is 0.911 (active).

With `Cc1cc(-c2csc(NCc3ccccc3)n2)c(C)o1.Cl`, the NF-kB reporter in experiment [1] (setting [4]) amounted to 0.766 ± 0.043; in experiment [1] (agonist: LPS 0.1 ug/mL) it was 0.892 ± 0.13; in experiment [1] (agonist: MPLA […]) it was 1 ± 0.026. Besides, the IRF reporter came out at 0.576 ± 0.026 in experiment [2] (agonist: 3'3'-cGAMP 10 ug/mL), 0.924 ± 0.07 in experiment [2] (agonist: LPS 0.1 ug/mL) and 1.1 ± 0.13 in experiment [2] (agonist: MPLA […]). Also, the viability score in experiment [3] was 0.991 (active).

In the case of `COC(=O)Nn1cnnc1`, the results for the NF-kB reporter in experiment [1] (setting [4]), in experiment [1] (agonist: LPS 0.1 ug/mL) and in experiment [1] (agonist: MPLA […]) were 1.03 ± 0.17, 1.08 ± 0.087 and 0.97 ± 0.095, respectively. Besides, the IRF reporter came out at 0.984 ± 0.025 in experiment [2] (agonist: 3'3'-cGAMP 10 ug/mL), 1.25 ± 0.22 in experiment [2] (agonist: LPS 0.1 ug/mL) and 1.39 ± 0.24 in experiment [2] (agonist: MPLA […]). Also, the viability score in experiment [3] was 1 (active).

As for `CS(=O)(=O)N(Cc1ccccc1)c1ccc(C(=O)NCCSCc2ccc(Cl)cc2)cc1`, the NF-kB reporter in experiment [1] (setting [4]) was found to be 0.924 ± 0.099; in experiment [1] (agonist: LPS 0.1 ug/mL), 0.976 ± 0.062; in experiment [1] (agonist: MPLA […]), 1.01 ± 0.097. Further, the IRF reporter in experiment [2] (agonist: 3'3'-cGAMP 10 ug/mL) was found to be 1.01 ± 0.028; in experiment [2] (agonist: LPS 0.1 ug/mL) it was 1.54 ± 0.25; in experiment [2] (agonist: MPLA […]), 1.13 ± 0.14. For the same molecule, the viability score in experiment [3] was 1.01 (active).
